The source of these data is PubChem BioAssay (NCI).

Molecules are shown by their SMILES. About 83,000 compounds went through this panel and 20% of them were active in at least one assay; those are over-represented in the sample as a whole.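 Compound tested at a single concentration for 48 hours in 96-well plates; a percent growth value below 10 was scored as active.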 A number with no mark means an inactive call. Active and inactive are the calls of the source.

The assay deals with HL-60(TB) leukemia. Kind of assay: NCI-60 one-dose screen, 48 h (100 = growth as untreated, 0 = no growth, -100 = all killed). To be noted: 10 µM unless noted.
`Cc1c2ccccc2nc2c1ccc1cccnc12`: the growth was 85.8%.

`Nc1ccc(C(=O)Nc2cccc(C(=O)Nc3ccc4c(O)c(N=Nc5ccc(N=Nc6ccc(S(=O)(=O)O)cc6)cc5)c(S(=O)(=O)O)cc4c3)c2)cc1`: the growth was 89.1%.

Consider `OCCNc1nc(Nc2ccc(C3=NN(c4cc(Cl)cc(Cl)c4)C(c4ccc(C(F)(F)F)cc4)C3)cc2)nc(N2CCOCC2)n1` (stereo not given), for which the growth is 101%.

As to `Cc1[nH]c(C(=O)Nc2ccccc2OC2CCNC2)c(Cl)c1Cl` (stereo not given), the growth was 90.6%.

Turning to `O=C1C=C(O)c2ccccc2C1=O.[Ag]`, the growth was 96%.

For `Cc1cc(C)c([O-])c(CN(C)CCN(C)Cc2cc(C)cc(C)c2[O-])c1.O=C([O-])c1cccc(C(=O)[O-])n1.[Ti+4]`, the growth is -7.45% (active).

Consider `C[C@@H]1COC(Nc2ccc3ncnc(Nc4ccc(OCc5nccs5)c(Cl)c4)c3c2)=N1`, for which the growth was 31.3%.

Turning to `COc1ccc(-c2cc(-c3nnc(SCC(=O)Nc4ccc(/C(C)=N\O)cc4)n3-c3ccccc3)c3cc(OC)ccc3n2)cc1`, the growth was 31.8%.

For `CCCn1cnc2c1c(=O)n(CCCCC(C)=O)c(=O)n2C`, the growth was 91.4%.

In the case of `CC1SC(c2c(Cl)cccc2Cl)N(NC(=O)c2[nH]c3ccc(F)cc3c2-c2ccccc2)C1=O` (stereo not given), the growth is 103%.

With `CCN(CC)CCCNc1c2ccc(Cl)cc2nc2ccc(OC)cc12`, the growth was -50.3% (active).

For `N#Cc1cnc2ccc(NCc3cnc[nH]3)cc2c1Nc1ccc(F)c(Cl)c1`, the growth is 79.4%.

As to `O=C(/C=C/c1ccccc1)c1ccc(-n2cc(CN3CCN(c4cc5c(cc4F)c(=O)c(C(=O)O)cn5C4CC4)CC3)nn2)cc1`, the growth was 99.1%.

As to `O=C(/C=C/c1ccc(Cl)cc1)c1cccc(OCCCOc2cccc(C(=O)/C=C/c3ccc(Cl)cc3)c2)c1`, the growth was 96.2%.

As to `Oc1ccc(/C=N/NC(=S)Nc2ccccc2)nc1`, the growth was -8.79% (active).

As for `COc1cc(-c2c3sc(=O)[nH]c3nc3c2c(=O)[nH]n3C(C)C)cc2c1OCO2`, the growth is 116%.

Turning to `COc1ccc2nc(-c3ccc(OC)c(OC)c3)cc(-c3nnc(SCC(=O)Nc4ccc(/C(C)=N\O)cc4)n3-c3ccccc3)c2c1`, the growth is 26.3%.

As for `COC(=O)c1nc(-c2ccc(C)cc2)oc1Sc1ccc(C)cc1`, the growth was 91.4%.

Turning to `c1ccc2c(c1)oc1cc3c(cc12)nnc1cccn13`, the growth is 108%.

In the case of `C=C(C[n+]1ccccc1)[C@@H]1CC[C@]2(C(=O)OC)CC[C@]3(C)[C@H](CC[C@@H]4[C@@]5(C)CCC(=O)C(C)(C)[C@@H]5CC[C@]43C)[C@@H]12`, the growth was 58%.

As for `NC(=Nc1ccccc1)SCCCSC(N)=Nc1ccccc1`, the growth is 82.6%.

Consider `CCCCC(C=O)(C=C=C(C)C)CC` (stereo not given), for which the growth is 104%.

For `CC(C)n1nc(-c2ccc3oc(N)nc3c2)c2c(N)ncnc21`, the growth is 11.4%.

`O=[N+]([O-])c1ccc(-c2cc(-c3ccc(Nc4nc(Nc5ccc(Cl)cc5)nc(Nc5ccc(Cl)cc5)n4)cc3)no2)cc1`: the growth was -63% (active).

Turning to `CC(=O)Nc1ccc(/C=N/N2CCCCCC2)cc1`, the growth is 95.1%.

For `O=C(NC(CSSCC(NC(=O)OCc1ccccc1)C(=O)O)C(=O)O)OCc1ccccc1` (stereo not given), the growth is 14.3%.

`O=C1C(Cl)=C(Nc2ccc(S(=O)(=O)N3CCOCC3)cc2)C(=O)c2ccccc21`: the growth is -17.7% (active).

In the case of `COC(=O)CC[C@@H](C)[C@H]1CC[C@H]2[C@@H]3CC[C@@H]4C[C@H](O)CC[C@]4(C)[C@H]3C[C@H](O)[C@]12C`, the growth is 96.9%.

For `CN1C(=O)N(C)C2C1NN=c1s/c(=C\c3ccccc3F)c(=O)n12` (stereo not given), the growth is -46.5% (active).

On to `Cn1c2c(cc(S(=O)(=O)c3ccccc3)c1=O)CCc1c-2cnn1-c1cccc(Cl)c1`, for which the growth was 107%.

`c1ccc(-c2nc([P+](c3ccccc3)(c3ccccc3)c3ccccc3)c(N3CCOCC3)o2)cc1`: the growth is -12% (active).

In the case of `Nc1c(C(=O)O)cc(Cl)cc1[N+](=O)[O-]`, the growth is 73.7%.

`O=C(N=Nc1c(O)[nH]c2ccccc12)Nc1ccccc1Cl`: the growth is 78.3%.

Take `Cc1nn(C)c2ncnc(Nc3ccccc3Br)c12`: the growth is 94.3%.

On to `CN1CCN(CCCOc2cccc3nc(Nc4cc(Cl)cc(Cl)c4)ccc23)CC1`, for which the growth was 56.4%.

Turning to `Cn1c(NCCc2ccc(O)c(O)c2)nc2c1c(=O)n(Cc1ccc(Br)cc1)c(=O)n2C`, the growth is 2.61% (active).

On to `CC1(C)OC(=O)C(c2ccsc2)C(=O)O1`, for which the growth is 112%.

Take `O=C1CC(c2ccc(Cl)cc2)c2ncn(-c3cccc(Cl)c3)c2N1` (stereo not given): the growth was -4.87% (active).

With `Cn1c(=O)c2[nH]c(SCC(=O)Nc3ccc(C(=O)/C=C/c4ccccc4Cl)cc3)nc2n(C)c1=O`, the growth was 98.6%.

Regarding `COc1ccc(C(=O)c2cc3c(N)c(C(=O)Nc4ccc(C)cc4)sc3nc2C)cc1`, the growth is 7.74% (active).
